From PubChem BioAssay
A selection follows.
aSyn 5UTR act: Activators via SNCA 5'UTR binding, MLPCN. alpha-synuclein 5'UTR reporter, activators screen. activity score, % (tested at 7.5 µM), hits read low. hit rate 7.1% among 300,000. AID 1814; in the data active = activity score below about -60%
The depositor's hits bear a star.

What do the screens show for `CCNc1ccc(Br)cc(C(=O)/C=C/c2c(Cl)cccc2Cl)c1=O`?
aSyn 5UTR act: -133*

What do the screens show for `O=C(c1ccncc1)N1N=C(c2ccc(Cl)cc2)CC1c1ccccc1O` (stereo not given)?
aSyn 5UTR act: -128*

Results for Nc1ccc2nc(NC(=O)C3CCCCC3)sc2c1 ?
aSyn 5UTR act: -124*

How did Nc1c(C(=O)Nc2ccccc2Cl)nnn1-c1ccc2c(c1)OCCO2 do in these assays?
aSyn 5UTR act: -216*

How did CCC(=O)Nc1cc2nn(-c3ccc(C)cc3)nc2cc1C do in these assays?
aSyn 5UTR act: 80

Results for CC(C)N1CC(O)=C(c2nc3ccccc3[nH]2)C1=N ?
aSyn 5UTR act: -74*

What do the screens show for `O=C(CSc1nnc(-c2ccc(C(F)(F)F)cn2)o1)Nc1ccccc1Cl`?
aSyn 5UTR act: -98*

How did Cc1ccccc1OCC(=O)O/N=C(\N)Cc1cccs1 do in these assays?
aSyn 5UTR act: -63*

What do the screens show for `CCc1cccc(NC(=O)c2cnn(-c3ccccc3)c2C)c1`?
aSyn 5UTR act: -144*

What do the screens show for `Cc1ccc(N=Nc2ccc(O)c(/C=N\NC(=O)c3ccc(N)cc3)c2)cc1C`?
aSyn 5UTR act: 58

How did COC(=O)c1sccc1-c1ccc(C(=O)Nc2cccnc2)o1 do in these assays?
aSyn 5UTR act: -76*

What do the screens show for `Cc1ccc(OCCCCn2cnc3ccccc32)c(C)c1`?
aSyn 5UTR act: -88*

What do the screens show for `c1ccc(C2=NNC(=NC3CC3)SC2)cc1`?
aSyn 5UTR act: 58

Results for CCOC(=O)Nc1nnc(-c2cccc(OC)c2)s1 ?
aSyn 5UTR act: -83*

Results for O=C(Nc1ccccn1)c1onc2c1CCCC2 ?
aSyn 5UTR act: 96

What do the screens show for `Clc1ccc(-c2n[nH]c3c2CCCC3)cc1`?
aSyn 5UTR act: -70*

What do the screens show for `Cc1occc1C(=O)NNC(=S)Nc1ccccc1C(F)(F)F`?
aSyn 5UTR act: -86*

What do the screens show for `O=[N+]([O-])c1ccc(-c2cn3c(n2)SCC3)cc1`?
aSyn 5UTR act: -81*

How did CCc1ccc(-c2cc(C)no2)cc1S(=O)(=O)N1CCN(c2ccccc2)CC1 do in these assays?
aSyn 5UTR act: -73*

How did CN(Cc1ccccc1)C(=O)c1ccc([N+](=O)[O-])o1 do in these assays?
aSyn 5UTR act: -84*

What do the screens show for `Nc1c(C(=O)c2ccc(Br)cc2)oc2ccccc12`?
aSyn 5UTR act: -174*

Results for CC1CCc2c(sc(/N=C/c3cccnc3)c2C(N)=O)C1 (stereo not given) ?
aSyn 5UTR act: -103*

How did ClC1(Cl)CC1CSc1nnc(-c2ccncc2)o1 (stereo not given) do in these assays?
aSyn 5UTR act: -66*

What do the screens show for `Cc1cccc(C(=O)N[C@H](C(=O)Nc2nc3ccccc3[nH]2)C(C)C)c1`?
aSyn 5UTR act: 96

Results for CC(=O)N1CCN(c2ccc(NC(=O)c3ccccc3)cc2)CC1 ?
aSyn 5UTR act: -106*

Results for COc1cccc(C(=O)Nc2nnc(-c3ccccc3)s2)c1OC ?
aSyn 5UTR act: -113*

Results for O=c1oc2cc(Cl)ccc2n1CSc1nc2ccccc2s1 ?
aSyn 5UTR act: -165*

How did CC1CCCCN1S(=O)(=O)c1ccc(C(=O)N(CCCN(C)C)c2nc3ccc(Br)cc3s2)cc1 (stereo not given) do in these assays?
aSyn 5UTR act: 67

What do the screens show for `CC(C)CN(C)C(=O)CCc1nnc(Cc2cccc(C(F)(F)F)c2)o1`?
aSyn 5UTR act: -143*

What do the screens show for `Cc1oncc1-c1csc(-c2ccccc2)n1`?
aSyn 5UTR act: -82*

How did O=C(CCc1ccccc1)Nc1c(F)cccc1F do in these assays?
aSyn 5UTR act: -133*

Results for CC(C)C(=O)Nc1nc(-c2ccccc2)ns1 ?
aSyn 5UTR act: -182*

How did Cc1nn(-c2ccc(N3CCCCC3)nn2)c(C)c1CCC(=O)Nc1ccc(F)c(F)c1 do in these assays?
aSyn 5UTR act: -66*

What do the screens show for `N/C(=N\NC(=O)c1ccc(Cl)cc1)c1cnccn1`?
aSyn 5UTR act: -67*

What do the screens show for `N/C(=N\OC(=O)c1ccc(Cl)c(Cl)c1)c1cccnc1`?
aSyn 5UTR act: -138*

How did CNC(=O)c1ccc(-c2ccc(F)cc2)s1 do in these assays?
aSyn 5UTR act: -101*

Results for CCC(=O)Nc1nnc(/C=C/c2ccc(OC)cc2)s1 ?
aSyn 5UTR act: -141*

How did Cc1ccc(OCc2nc(-c3ccccc3)no2)cc1 do in these assays?
aSyn 5UTR act: -122*

Results for Oc1ccc(-c2csc(Nc3ccccn3)n2)c(O)c1 ?
aSyn 5UTR act: -134*

What do the screens show for `COC(=O)c1sc(NC(=O)c2oc3ccccc3c2C)nc1C`?
aSyn 5UTR act: -142*

What do the screens show for `CCCn1c(NCc2cc(OC)ccc2OC)nc2ccccc21`?
aSyn 5UTR act: -98*

How did CCCOC(=O)c1ccc(NC(=O)C2CCCO2)cc1 (stereo not given) do in these assays?
aSyn 5UTR act: -110*

Results for CCOC(=O)c1nn(-c2ccc3ccccc3c2)cc1O ?
aSyn 5UTR act: -134*

What do the screens show for `Cc1ccc(C2NNC(=O)C2NC(=O)c2ccccc2)cc1` (stereo not given)?
aSyn 5UTR act: -111*

What do the screens show for `O=C(Nc1ccc2ccccc2n1)c1ccc(Cl)cc1`?
aSyn 5UTR act: -145*

How did CC1CCc2c(sc(NC(=O)COC(=O)C3CCCO3)c2C#N)C1 (stereo not given) do in these assays?
aSyn 5UTR act: -68*
